# “And” between values parts separate entries of the source, which are not always exact repeats. Identical values can stand only once. Records with an inconclusive call do not appear. The source made the active and inactive calls. Calls come from the whole dose curve; as a rule, active = well fitted inhibition curve with a large enough effect; inconclusive = small, poorly fitted or top-dose-only effect; inactive = no such curve, though single readings can be large or run the other way.
# Biological target: Cytochrome P450 2D6 (Homo sapiens) (UniProt P10635)
# Sequence (P10635 whole entry, looked up): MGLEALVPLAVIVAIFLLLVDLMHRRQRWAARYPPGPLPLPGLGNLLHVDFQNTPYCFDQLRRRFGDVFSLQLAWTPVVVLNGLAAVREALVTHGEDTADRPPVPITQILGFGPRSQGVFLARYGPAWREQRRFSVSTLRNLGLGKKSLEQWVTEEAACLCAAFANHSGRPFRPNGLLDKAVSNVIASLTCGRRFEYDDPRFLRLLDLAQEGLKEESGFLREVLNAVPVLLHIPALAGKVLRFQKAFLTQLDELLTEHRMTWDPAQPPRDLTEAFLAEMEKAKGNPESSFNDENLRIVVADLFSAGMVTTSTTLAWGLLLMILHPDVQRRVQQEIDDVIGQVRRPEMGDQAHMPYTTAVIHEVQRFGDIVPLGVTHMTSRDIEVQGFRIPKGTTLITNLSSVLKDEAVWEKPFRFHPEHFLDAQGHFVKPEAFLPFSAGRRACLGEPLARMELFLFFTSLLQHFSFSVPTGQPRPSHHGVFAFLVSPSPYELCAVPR
# Assay: qHTS Assay for Inhibitors and Substrates of Cytochrome P450 2D6 (AID 891); note: nearly all actives have a fitted effect of over 60% in size
# Conditions: recombinant CYP2D6, luciferin-ME EGE luminescence; series mostly up to 57.1 µM
# Procedure, shortened: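 Human CYP2D6 (5 nM) with 30 uM Luciferin-ME EGE (at Km) in 100 mM KPO4, compound preincubated 10 min, then NADPH regeneration system for 60 min at room temperature. Luciferin read by luminescence; normalized to 1.43 uM quinidine.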
# Potency is the fitted concentration of half-maximal effect.
row,SMILES,Potency
1,Cc1cccc(C)c1NC(=O)CN1CCN(CCCC(c2ccc(F)cc2)c2ccc(F)cc2)CC1,5.01 µM (active)
2,CCN1CCC[C@H]1CNC(=O)c1c(OC)ccc(Br)c1OC,0.199 µM (active)
3,O=C(COc1ccc(Cl)cc1)N1CCN(Cc2ccc3c(c2)OCO3)CC1,0.199 µM (active)
4,CN(C(=O)CN(CCO)CC(=O)N(C)C(C)(C)Cc1ccccc1)C(C)(C)Cc1ccccc1,3.16 µM (active)
5,O=C(CCCN1CCC(O)(c2ccc(Br)cc2)CC1)c1ccc(F)cc1,3.98 µM (active)
6,CN1CCC(=C2c3ccccc3Sc3ccccc32)CC1,3.98 µM (active)
7,OC(CCN1CCCCC1)(c1ccccc1)c1ccccc1,5.01 µM (active) and 1.26 µM (active)
8,CN(C)CC/C=C1\c2ccccc2Sc2ccc(Cl)cc21,2.51 µM (active)

# — PubChem BioAssay (NCATS)
